Screening results: PubChem, National Center for Advancing Translational Sciences (NCATS)
Compounds with a hit are over-represented: about 0.54% of the library has one in this group of screens.
Vif-APOBEC3F blk – Vif-A3F binding inhibition; HeLa A3F-eYFP + Vif (tagged APOBEC3F with the HIV-1 protein that degrades it), YFP fluorescence increase; 0.2% of 390,000 active; AID 602313; Potency, µM (highest dose often 46.1 µM), without a hit: at the top dose activity, negative = active; note: potency is the fitted concentration of half-maximal effect; % of control where 0% means no effect; nearly all actives have a fitted effect of over 65% in size
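HeLa cells stably expressing A3F-eYFP plus Vif, plated and incubated overnight at 37 deg C, then exposed to compounds overnight at 37 deg C. Blocked degradation read as raised yellow fluorescence (Ex 488/Em 500-530).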
TRPML1 ag – agonists of human TRPML1 channel | Q9GZU1 | TRPML1-expressing cells, Ca2+ dye fluorescence, FDSS | activation, % (test concentration not listed) | 0.12% of 410,000 active | AID 624414; in the data active = activation above about 50%; inconclusive = mostly about 30% to 49%; note: 0% is about no effect
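Tetracycline-induced TRPML1-DL cells are seeded and incubated overnight before loading with a no-wash Ca2+ dye and quencher. Agonist activity is taken from the 110 s fluorescence read following compound pin-transfer on an FDSS, before EC80 54-4 challenge.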
Vif-APOBEC3G blk – inhibitors of Vif-APOBEC3G interaction. 0.076% of 410,000 active. Q9HC16. HeLa A3G-eYFP + Vif (tagged APOBEC3G with the HIV-1 protein that degrades it), YFP fluorescence, overnight. Potency, µM (titrated, usually from 46.1 µM), for the others: at the highest dose activity, negative = active, actives largely listed as inhibitors. AID 602310; note: potency is the fitted concentration of half-maximal effect; % is set by controls: 0 for no effect and ±100 for the full control effect; nearly all actives have a fitted effect of over 60% in size
Target sequence (Q9HC16 whole entry, looked up): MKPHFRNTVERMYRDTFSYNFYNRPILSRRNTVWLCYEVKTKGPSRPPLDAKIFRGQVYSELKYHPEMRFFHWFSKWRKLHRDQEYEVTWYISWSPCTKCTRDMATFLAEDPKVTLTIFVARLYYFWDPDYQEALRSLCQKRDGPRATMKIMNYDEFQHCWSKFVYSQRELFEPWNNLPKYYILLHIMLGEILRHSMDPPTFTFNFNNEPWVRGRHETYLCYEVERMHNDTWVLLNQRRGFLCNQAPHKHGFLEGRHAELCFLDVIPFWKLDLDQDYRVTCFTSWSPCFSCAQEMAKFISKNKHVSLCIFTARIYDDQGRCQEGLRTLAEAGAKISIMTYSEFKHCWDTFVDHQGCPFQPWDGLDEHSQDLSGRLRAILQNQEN
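HeLa cells stably expressing Vif and C-terminally eYFP-tagged A3G, seeded overnight at 37 deg C, then exposed to compound by pintool overnight at 37 deg C. Rise in yellow fluorescence (Ex 488/Em 500-530, Acumen) marks blocked Vif-driven A3G degradation.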
TRPML1 blocker – human mucolipin-1 channel inhibition; activity change, negative = inhibition, % (no concentration beside the values); TRPML1-inducible cells, Ca2+ dye fluorescence, FDSS; stronger effect = lower value; inhibition of EC80 agonist-evoked calcium signal; 0.02% of 390,000 active; AID 624415; Q9GZU1; in the data active = activity change below about -50%; inconclusive = between about -30% and that limit;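 note: stimulus is agonist 54-4 at its EC80 concentration; % is set by controls: 0 for no effect and ±100 for the full control effect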
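Calcium fluorescence in TRPML1-DL cells induced overnight with Tet: a 110 s read after compound pin addition, then a 110 s antagonist read after challenge with 54-4 at 4 uM final (EC80).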
A-T KAP1 phos – potential ataxia-telangiectasia treatment; F2112 A-T fibroblasts, KAP-1 phosphorylation AlphaLISA; neocarzinostatin DNA damage 30 min before lysis; AID 485349; Potency, µM (highest dose often 57.5 µM), without a hit: top-dose activation, actives largely listed as activators; 0.19% of 320,000 active; note: potency is the fitted concentration of half-maximal effect; % of control where 0% means no effect; nearly all actives have a fitted effect of over 45% in size
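hTERT-immortalized A-T patient fibroblasts (F2112), 500 cells/well in OPTI-MEM, 1% FBS, got compounds for 60 min, then NCS for 30 min at 37C. Lysates were then assayed for phospho-KAP-1 by AlphaLISA (anti-pKAP1 donor, anti-KAP1 acceptor beads), 6 hr at 25C.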
The depositor's hits bear a star; i = inactive; u = inconclusive; x = no result shown; ! = not confirmed by another sample. Unless noted, calls come from the whole dose curve; as a rule, active = well fitted curve in the direction sought with a large enough effect; inconclusive = small, poorly fitted or top-dose-only effect, or another doubt; inactive = no such curve, though single readings can be large; an effect the other way counts as inactive or inconclusive.

SMILES	Vif-APOBEC3F blk	TRPML1 ag	Vif-APOBEC3G blk	TRPML1 blocker	A-T KAP1 phos
Cc1ccc(N=C2NC(=O)/C(=C/c3cn(C)c4ccccc34)S2)cc1C	u	13	8.9µM*	55	-4%
CC(C)(C)n1ncc2c(=O)n(Cc3ccccc3C(F)(F)F)cnc21	x	5	2%	-5	x
Nn1c(SCc2ccccc2)nnc1-c1ccccn1	-2%	0	0%	-11	13%
CCCN1C(=O)/C(=C/c2ccc(N3CCCC3)c(C)c2)NC1=S	u	67*	u	-4	-9%
CCc1ccccc1NC(=O)CN(c1ccccc1OC)S(=O)(=O)c1ccc(C)cc1	5%	2	0%	32	x
Cc1ccc(S(=O)(=O)Nc2ccccc2N2CCOCC2)cc1	-7%	64*	u	-9	1%
COc1cc(N2N=C(c3ccccc3)CC2c2ccccc2)c(C=O)cc1C=O (configuration not stated)	1%	-1	0%	53	0%
CC(=O)c1cccc(NC(=O)C2CCN(S(=O)(=O)c3ccc4c(c3)oc(=O)n4C)CC2)c1	4%	0	3%	7	x
CN(C)c1ccc(/C=C/c2ccc3cc(N(C)C)ccc3n2)cc1	x	9	u	x	x
COCCNC(=O)CCCn1c(SCc2ccccc2Cl)nc2c(sc3ccccc32)c1=O	-5%	-1	0%	-21	x
C=C(C)Cn1c(SCC(=O)N/N=C/c2ccccc2OCC(=O)O)nnc1-c1ccc(Br)cc1	4%	0	0%	5	40µM*
CCOC(=O)C1CCN(c2ncnc3c2c(-c2ccccc2)cn3-c2ccccc2)CC1	8%	75*	12%	-17	16%
C=C(/C=C/c1ccc(N(C)C)cc1)c1nc2ccccc2s1	x	19	11µM*	x	x
CC(=O)Oc1ccc(C2=NN(c3ccccc3)C(c3ccccc3)C2)cc1 (configuration not stated)	4%	2	-27%	-6	35µM*
Nc1nnn(CC(=O)N/N=C/c2ccncc2)n1	5%	2	4%	-16	9%
Cc1ccc2c(c1)-c1onc(C(=O)N3CCN(c4cc(Cl)ccc4C)CC3)c1CO2	-2%	2	-3%	5	x
CCCCOc1ccc(S(=O)(=O)Nc2cccc(-c3ccc(N4CCOCC4)nn3)c2)cc1	4%	-1	3%	-12	x
Cn1c(N2CCOCC2)c(/C=N/OC(=O)c2ccc(F)cc2)c2ccccc21	0%	0	1%	-3	35µM*
O=C(OCC12CC3CC(CC(C3)C1)C2)c1ccc(NCc2cc(O)ccc2O)cc1	22µM*	1	-15%	6	x
O=S(=O)(Nc1nc2ccccc2nc1N1CCc2ccccc2C1)c1ccc(Cl)cc1	-39%	1	-14%	37	-8%
CCOC(=O)c1sc2nc(C)cc(C)c2c1N	-4%	0	3%	-13	u
CCOc1c(Cl)cc(/C=N/NC(N)=S)cc1OC	11µM*	0	1%	20	-2%
CC(C)CC(c1nnnn1C(C)C)N1CCN(C(=O)c2ccco2)CC1 (configuration not stated)	2%	0	0%	-4	4%
Cc1cc(OCC(=O)Nc2nnc(C3CC3)s2)ccc1Cl	-1%	-1	2.8µM*	-14	x
CNC(=S)N/N=C(\C)c1ccc(N2CCOCC2)cc1	u	1	-1%	-13	4%
SMILES	Vif-APOBEC3F blk	TRPML1 ag	Vif-APOBEC3G blk	TRPML1 blocker	A-T KAP1 phos
O=C1/C(=C\c2ccc(O)cc2)SC(=S)N1Cc1ccccc1	11µM*	15	-18%	15	3%
CC1CCN(C(=O)C(C)Sc2nc(-c3ccccc3)cc(C(F)(F)F)n2)CC1 (configuration not stated)	-4%	2	20µM*!	40	0%
c1ccc(CCc2nc(-c3cccnc3)no2)cc1	1%	-1	1%	0	13%
CN(C)c1ccc(/C=C2\SC(N3CCCCC3)=NC2=O)cc1	22µM*	5	u	5	-6%
CS(=O)(=O)N1N=C(c2ccccc2)CC1c1ccc2c(c1)OCO2 (configuration not stated)	u	0	10µM*	-6	-14%
FC(F)(F)c1ccccc1NC(=S)NN=C1CCCCCC1	6.3µM*	0	u	-9	0%
Cc1ccc(NC(=O)C2CCN(S(=O)(=O)c3ccc(Cl)c(C(F)(F)F)c3)CC2)nc1	u	69*	u	-8	1%
Cc1ccc(C)c(N2CCN(C(=O)c3cc(S(=O)(=O)N4CCC(C)CC4)cn3C)CC2)c1	0%	1	1%	7	x
O=C(/C(=C/c1ccc(Cl)cc1)c1nc2ccccc2[nH]1)c1cccs1	4%	1	u	32	3.5µM*
C=CCNC(=S)N/N=C(\C)c1ccc(OC)cc1	10µM*	0	1%	18	4%
CC(C)(C)n1nnnc1C(c1ccccc1)N1CCN(c2c(Cl)cncc2Cl)CC1 (configuration not stated)	x	52*	x	x	x
CCCCCCCCNC(=O)/C(C#N)=C/c1ccccc1[N+](=O)[O-]	u	0	-12%	-3	25µM*
Cc1ccc(NC(=O)Nc2cccnc2)cc1NC(=O)Nc1cccnc1	-6%	6	-2%	15	1.3µM*
CCOC(=O)/C=C1\CN(Cc2ccc(OC)cc2)S(=O)(=O)c2ccc(C(F)(F)F)cc21	x	0	-1%	x	x
CC(C)(C)S(=O)(=O)c1cnc(-c2ccc(Cl)cc2)nc1N	-6%	74*	-1%	-17	1%
CCCn1c(=O)c2sccc2n2c(CCCC(=O)Nc3ccc(C)c(F)c3)nnc12	-8%	0	1%	2	x
COCCCNC(=S)N/N=C/c1ccc(OC)cc1	22µM*	0	3%	2	-3%
O=C(c1cnc(N2CCOCC2)c2ccccc12)N1CCN(c2ccc(F)cc2)CC1	-19%	-1	2%	-7	x
CC(C)(C)n1ncc2c(=O)n(Cc3ccccc3SC(F)(F)F)cnc21	x	1	-8%	11	x
COc1cccc(C2=CC(c3ccccc3)n3nnnc3N2)c1 (configuration not stated)	-1%	0	u	10	18%
CCc1nc(C)cc2c1sc1ccccc12	i	0	-1%	5	20µM*
Cc1c(F)cccc1Cn1cnc2c(cnn2C(C)(C)C)c1=O	x	2	0%	-1	x
O=C1N/C(=N\S(=O)(=O)c2ccccc2)S/C1=C\c1cc([N+](=O)[O-])ccc1O	u	51*	5%	2	0%
